# In the library only some 4.2% were active in any assay of this set; here they are far more common.
# D1 potentiator = Potentiators of Human D1 Dopamine Receptor: qHTS; AID 504651, 2011; D(1A) dopamine receptor (Homo sapiens), P21728; actives 0.036% (n = 360,000); HEK293 TREx D1 cells, calcium flux, dopamine EC20 potentiation; potentiation, % at 10 µM; in the data active = potentiation above about 30%; also: 0% is about no effect
# Target sequence (P21728 whole entry, looked up): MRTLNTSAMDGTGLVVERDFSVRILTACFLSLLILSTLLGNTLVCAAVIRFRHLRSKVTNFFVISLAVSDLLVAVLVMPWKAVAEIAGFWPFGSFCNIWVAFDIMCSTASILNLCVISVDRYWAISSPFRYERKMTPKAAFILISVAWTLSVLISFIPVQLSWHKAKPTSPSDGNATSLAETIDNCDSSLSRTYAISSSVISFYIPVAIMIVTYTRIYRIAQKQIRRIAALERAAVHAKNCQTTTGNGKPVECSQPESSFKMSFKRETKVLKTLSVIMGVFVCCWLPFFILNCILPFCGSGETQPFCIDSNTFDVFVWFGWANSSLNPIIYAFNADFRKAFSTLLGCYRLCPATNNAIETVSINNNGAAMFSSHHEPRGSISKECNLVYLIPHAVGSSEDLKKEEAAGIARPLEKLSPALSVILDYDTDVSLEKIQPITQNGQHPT
# D1 antag = Antagonist of Human D 1 Dopamine Receptor: qHTS | D(1A) dopamine receptor (Homo sapiens), P21728 | HEK293 TREx D1 cells, calcium flux, dopamine EC80; stronger effect = lower value | activity change, negative = inhibition, % at 10 µM | actives 3.2% (n = 360,000) | AID 504652, 2011; in the data active = activity change below about -30%; also: % is scaled to controls: 0 for no effect and ±100 for the full control effect
#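 HEK293 T-REx cells expressing inducible, force-coupled D1 receptor; no-wash Ca dye, 30–90 min RT. Cmpd → 180 s read at 1 Hz → EC80 DA → 180 s read.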
# TRPV1 ag = HTS Assay for Compounds that Act as Agonists of the Vanilloid Receptor 1 | Transient receptor potential cation channel subfamily V member 1 (Homo sapiens), Q8NER1 | TRPV1-expressing cells, Fluo-8 calcium influx, agonist mode | activation, % at 8.33 µM | actives 0.19% (n = 320,000); in the data active = activation above about 80%; inconclusive = between about 30% and that limit; also: 0% is about no effect
#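 TRPV1-expressing cells were cultured overnight at 35.5C and loaded with Fluo-8 calcium dye for 40 to 90 min at room temperature. After a 10 s baseline, compound was added and calcium influx was read kinetically for 3 min (ex 480/em 520 nm).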
# TRPV1 potentiator = HTS Assay for Compounds that Act as Potentiators of the Vanilloid Receptor 1; Transient receptor potential cation channel subfamily V member 1 (Homo sapiens), Q8NER1; TRPV1-expressing cells, Fluo-8 calcium influx, capsaicin EC20 potentiation; AID 540277, 2011; potentiation, % at 8.33 µM; actives 0.02% (n = 320,000); in the data active = potentiation above about 80%; inconclusive = between about 30% and that limit; also: 0% is about no effect
#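 Fluo-8 calcium influx in TRPV1-expressing cells, kinetic read (ex 480/em 520 nm). Compound added and read 3 min for agonist activity, followed by capsaicin at EC20 final and 2 min further read for enhancement.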
# D1 agonist = Allosteric Agonists of the Human D1 Dopamine Receptor: qHTS; actives 1% (n = 360,000); activation, % at 2 µM; HEK293 T-REx D1 cells, calcium flux, agonist mode; AID 504660, 2011; D(1A) dopamine receptor (Homo sapiens), P21728; in the data active = activation above about 30%; also: 0% is about no effect
#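 Inducible HEK293 T-REx D1 cells, force-coupled to calcium signalling, were plated at 4000 cells/well with tetracycline and held overnight at 30 C. After no-wash calcium dye loading, compound-evoked calcium rise over 180 s flagged agonists.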
# Starred values were filed as active, the others as inactive; ? = inconclusive; . = no result shown.
SMILES,D1 potentiator,D1 antag,TRPV1 ag,TRPV1 potentiator,D1 agonist
O=C(CNC1CCCCC1)Nc1ccc(S(=O)(=O)N2CCCCC2)cc1,42.8*,3.0,-3.2,-3.9,152.6*
COc1ccc(Br)cc1CNC(=O)C1CCCN(S(=O)(=O)N2CC(C)CC(C)C2)C1 (stereo not given),-3.5,-32.6*,1.5,-1.0,4.1
CC1CCCC(C)N1CC(O)COc1c(F)cc(Br)cc1F (stereo not given),-13.8,-52.1*,0.9,0.4,6.3
O=C(COC(=O)C1=COCCO1)NCc1ccc(F)cc1,1.6,6.2,0.4,-5.2,3.4
CCOC(=O)CNC(=O)N1CCCN(S(=O)(=O)c2ccc3c(ccn3CC)c2)CC1,1.9,0.9,.,.,0.5
Cc1ccc(C2=NS(=O)(=O)N(C)C(C(=O)NCc3ccccc3)=C2)cc1,-9.2,-46.9*,?,-7.3,5.2
CC1CCCN(CCCNC(=O)c2cc(Sc3ccc(F)cc3)nc3ccccc23)C1 (stereo not given),-2.0,-22.4,.,.,25.7
COc1ccc(C2CCCN2C(=S)Nc2ccccc2C)cc1OC (stereo not given),-14.3,-7.8,2.5,-4.6,5.1
CN(C)C(=O)C(CCN1CCC(O)(c2ccc(Cl)cc2)CC1)(c1ccccc1)c1ccccc1,-5.8,-21.3,6.6,11.8,39.9*
COCCn1c(N)c(C(=O)NS(=O)(=O)c2ccc(C)cc2)c(=O)[nH]c1=O,1.1,-31.8*,0.7,5.8,7.3
O=C(NCc1ccccc1CN1CCCC1)c1cccc(N2CCCC2=O)c1,.,-36.7*,1.4,7.4,3.6
COc1cc(Nc2c3c(nc4ccccc24)CCC3)cc(OC)c1OC,-0.7,-2.4,-2.0,24.4,-0.9
CCCOc1ccccc1C(=O)Nc1ccc(S(=O)(=O)N2CCN(C)CC2)cc1,-12.2,-49.4*,-3.6,1.8,4.4
Oc1ccc(CNc2cccc(C(F)(F)F)c2)c2cccnc12,0.0,7.2,.,.,6.1
Fc1ccc(-c2onc3ccc(C4OCCO4)cc23)cc1,-1.1,-56.0*,?,-8.6,-0.4
CCC(=O)N1CCc2cc(CNS(=O)(=O)c3ccc(Cl)s3)ccc21,-1.1,-12.5,.,.,9.2
CCCCOc1ccc(CNC(=O)c2cnc3sc(N4CCC(C)CC4)nn3c2=O)cc1,0.0,1.7,.,.,3.9
Cc1cc2c(s1)c1c(C)nn(Cc3ccc(F)cc3)c(=O)c1n2C,3.3,-3.1,.,.,2.9
COc1ccc(CNC(=O)c2cnn(-c3ccccc3)c2-n2cccc2)cc1OC,-6.6,-23.3,.,.,16.4
COc1ccccc1Cc1nc2ccccc2nc1SCC(=O)NCc1ccc(F)cc1,1.8,0.0,.,.,0.9
COc1cc(Br)c(C(=O)c2nccc3cc(OC)c(OC)cc23)cc1OC,-5.7,-31.3*,3.4,4.3,1.2
O=C(CSc1ncccc1C(=O)Oc1ccccc1Cl)Nc1ccc(C(F)(F)F)cc1Cl,-3.4,-15.6,.,.,-1.7
NC(=O)CC(NC(=O)c1ccccc1)c1ccc(NCC2CC2)c([N+](=O)[O-])c1 (stereo not given),-5.8,-44.5*,1.4,16.0,0.9
O=C(CN1CCN(S(=O)(=O)c2ccccc2)CC1)Nc1ccc(N2CCOCC2)cc1,-3.8,-0.5,3.7,7.3,25.1
COc1cn(CC(=O)Nc2cc(C)ccc2C)c(CN2CCCCC2)cc1=O,-0.8,2.9,.,.,1.3
COc1ccc(Cl)cc1NC(=S)NCCCN1CCCC1=O,-2.8,-27.6,0.7,11.3,2.7
COc1ccc(NC(=O)Cn2c(=O)n(Cc3ccccc3Cl)c(=O)c3cc(OC)c(OC)cc32)cc1OC,-0.5,-5.3,.,.,1.9
CC(=O)Nc1ccc(S(=O)(=O)NCCSCc2ccc(Cl)cc2Cl)cc1,-6.6,-31.1*,-1.1,2.2,14.7
COC(=O)Cn1c(=O)c2cccn2c2ccc(F)cc21,-0.7,22.0,.,.,-2.0
Cc1cc(N/N=C/c2ccc(Cl)cc2Cl)nc(NCc2ccccc2)n1,-4.2,-48.2*,-2.9,?,16.5
